Screening results from PubChem.
GLP1R inv ag = qHTS of GLP-1 Receptor Inverse Agonists (Inhibition Mode) | Glucagon-like peptide 1 receptor (Homo sapiens), P43220 | HEK293 GLP-1R CRE-luciferase, luminescence, 24 h; GLP-1R form is constitutively active | Potency, µM (series often up to 38.3 µM), most hits filed as inhibitors | hit rate 1.6% among 410,000; also: nearly all actives have a fitted effect of over 55% in size
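Constitutively active GLP-1R drives a cAMP-responsive luciferase in stably transfected HEK293 cells; test compounds are added after overnight (12 h) attachment and left 24 hr, and signal loss in luminescence marks inhibition.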
PTHR1 agonist = qHTS for PTHR1 Agonists: Primary Screen | hit rate 0.075% among 410,000 | Potency, µM (top dose mostly 115 µM), usual class: activators | Parathyroid hormone/parathyroid hormone-related peptide receptor (Homo sapiens), Q03431 | AID 743266, 2014 | HEK293 GP2 PTHR1 cells, GloSensor cAMP luminescence, 1 h; also: nearly all actives have a fitted effect of over 55% in size
Target sequence (Q03431 whole entry, looked up): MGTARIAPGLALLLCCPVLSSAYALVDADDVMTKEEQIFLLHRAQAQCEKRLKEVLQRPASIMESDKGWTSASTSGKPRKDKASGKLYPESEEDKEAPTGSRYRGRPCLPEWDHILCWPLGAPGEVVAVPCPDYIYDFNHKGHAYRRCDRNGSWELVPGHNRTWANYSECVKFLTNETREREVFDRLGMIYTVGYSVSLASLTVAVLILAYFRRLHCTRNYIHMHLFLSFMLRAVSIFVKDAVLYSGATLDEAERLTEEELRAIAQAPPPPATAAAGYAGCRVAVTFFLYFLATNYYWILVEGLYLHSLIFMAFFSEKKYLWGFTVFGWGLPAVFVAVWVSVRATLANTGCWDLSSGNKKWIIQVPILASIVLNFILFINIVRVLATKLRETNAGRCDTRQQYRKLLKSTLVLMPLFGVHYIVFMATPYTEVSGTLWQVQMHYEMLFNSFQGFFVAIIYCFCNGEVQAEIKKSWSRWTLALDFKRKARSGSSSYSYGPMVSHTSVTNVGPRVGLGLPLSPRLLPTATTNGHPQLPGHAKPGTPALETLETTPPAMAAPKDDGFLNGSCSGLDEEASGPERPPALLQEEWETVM
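HEK-293-derived GP2 cells expressing PTHR1 and a GloSensor cAMP reporter, 3,000/well, plated overnight, given luciferin plus IBMX (each 0.5 mM as added) for 1 h at 37 °C, then compound for 1 h at 37 °C. Luminescence was read after 15 min at room temperature.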
TRHR PAM = qHTS for Small Molecule Agonists and Allosteric Enhancers of Human TRH Receptor: Primary Screen for Enhancers. hit rate 0.66% among 360,000. enhancement, % at 2 µM. TRHR cells, fluo-8 calcium fluorescence, EC20 TRH enhancement. Thyrotropin-releasing hormone receptor (Homo sapiens), P34981; in the data active = enhancement above about 30%
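Enhancer read-out: after compound pinning and an initial kinetic agonist-mode read, an EC20 of TRH (10 nM final) was injected and fluo-8 calcium signal (Ex 480/Em 530) followed at 1 s/cycle for 100 cycles in TRHR-expressing cells.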
GLP1R ag = qHTS of GLP-1 Receptor Agonists; HEK293 GLP-1R CRE-luciferase, luminescence, 4-6 h; cells express a hypersensitive GLP-1R form; hit rate 0.007% among 380,000; Potency, µM (series often up to 45.6 µM), actives largely listed as activators; Glucagon-like peptide 1 receptor (Homo sapiens), P43220
GLP1R cytotox = qHTS of GLP-1 Receptor Inverse Agonists: Cytotox Screen; HEK293 cAMP-luciferase reporter cells, luminescence, 24 h; Potency, µM (titrated, usually from 38.3 µM), most hits filed as inhibitors; hit rate 0.13% among 410,000;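 also: loss of luciferase light is scored as toxicity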
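Luminescence readout: signal drop marks cytotoxicity. Plated cells grew 12 h at 37 °C, 5% CO2, received 23 nL compound for 24 h, then got luciferase reagent, read after 12 min at RT.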
TRHR ag = qHTS for Small Molecule Agonists and Allosteric Enhancers of Human TRH Receptor: Primary Screen for Agonists | Thyrotropin-releasing hormone receptor (Homo sapiens), P34981 | activation, % at 2 µM | hit rate 0.18% among 360,000 | TRHR cells, calcium flux fluo-8, FDSS agonist mode; in the data active = activation above about 30%
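In this calcium-flux screen, cells bearing human TRHR are dye-loaded with fluo-8, baselined for 10 cycles, then exposed to library compounds; positive kinetic calcium responses during the agonist phase mark hits, with TRH as control.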
Each line names hits and unclear results; the compound was inactive in the other large screens; ! = not active in a repeat. Compounds with a hit are over-represented: about 2.4% of the library has one in this group of screens. Unless noted, calls follow the shape of the dose curve; as a rule, active = well fitted curve in the direction sought with a large enough effect; inconclusive = small, poorly fitted or top-dose-only effect, or another doubt; inactive = no such curve, though single readings can be large; an effect the other way counts as inactive or inconclusive.

CCOC(=O)c1ccc(NC(=O)Cn2nc(C)c3nn(-c4ccc(Cl)cc4)c(C)c3c2=O)cc1	TRHR PAM 34 (no result: GLP1R ag)
CCC(=O)Nc1cccc(-c2ccc(N3CCC(C)CC3)nn2)c1	none
O=C(OCC(=O)N(CCc1ccccc1)Cc1ccccc1)c1ccccc1O	GLP1R inv ag 10µM
COc1ccccc1OCCOc1ccc(C(=O)c2ccccc2)cc1	GLP1R inv ag 8.9µM
CCc1ccccc1NNC(=O)c1snnc1C	GLP1R inv ag 10µM, GLP1R cytotox inconclusive
C=CCn1c(COc2ccccc2F)nnc1SCCN1C(=O)c2ccccc2C1=O	PTHR1 agonist inconclusive, TRHR PAM 38
CCCN1CCN(CCCNC(=O)c2cc3c(s2)-c2ccccc2OC3)CC1	GLP1R inv ag inconclusive, TRHR PAM 37!, GLP1R cytotox inconclusive
CC(C)c1ccccc1-n1c(SCC(=O)N2CCc3ccccc3C2)nc2ccccc2c1=O	GLP1R inv ag 10µM
Cc1ccc(NC(=O)C2(C)CCN2C(=O)c2ccccc2CCc2ccccc2)cc1C (stereo not given)	GLP1R inv ag 2.8µM (no result: TRHR PAM, TRHR ag)
Cc1ccc(CN(Cc2ccco2)C(=O)c2ccc(Cl)cc2Cl)cc1	GLP1R inv ag 13µM (no result: GLP1R ag)
O=C(Nc1cc(Cl)cc(Cl)c1)C1CCC(=O)N1Cc1ccccc1Cl (stereo not given)	GLP1R inv ag inconclusive, TRHR PAM 40
CNc1ccccc1C(C)(C)c1cc(-c2cccc(OC)c2)no1	GLP1R inv ag 7.08µM
O=C(CNc1ccc(F)cc1Cl)Nc1cccc(S(=O)(=O)N2CCCCC2)c1	GLP1R inv ag inconclusive
CC(C)(C)c1ccc(C(=O)NCC(c2cccs2)S(=O)(=O)c2ccc(F)cc2)cc1 (stereo not given)	GLP1R inv ag 4.47µM (no result: GLP1R ag)
CC1CCN(c2ccc(-c3cccc(NC(=O)C(F)(F)F)c3)nn2)CC1	GLP1R inv ag 1µM
Cc1cccc(NC(=O)c2ccc(COc3ccccc3)o2)n1	none
Cc1c(CC(=O)O)c(=O)oc2cc3oc4c(c3cc12)CCCC4	none
CCc1c(C(=O)Nc2ncn(Cc3cccc(C)c3)n2)csc1C	none
O=C(COC(=O)c1ccncc1)NCCCc1ccccc1	none
COc1cc(NC(=O)c2ccnc(N)c2)cc(C(=O)Nc2cccc(C(F)(F)F)c2)c1	none
Cc1ccc(C2NC(c3ccc(C)cc3)C([N+](=O)[O-])C(C)(C)C2[N+](=O)[O-])cc1 (stereo not given)	GLP1R inv ag inconclusive
CCCCCCNc1nc(Cl)nc(NC(C)(C)CO)n1	GLP1R inv ag inconclusive
CN1CCCC1CCNc1ccc2sc3ccccc3c(=O)c2c1 (stereo not given)	GLP1R inv ag 14.1µM, GLP1R cytotox inconclusive (no result: TRHR PAM, TRHR ag)
Cc1onc(-c2ccc3c(c2)OCO3)c1-c1ccc2[nH]ccc2c1	GLP1R inv ag 8.9µM, GLP1R cytotox inconclusive
O=C(NCc1ccco1)c1ccc([N+](=O)[O-])o1	TRHR PAM 69
N#Cc1ccc(NC(=O)COC(=O)CCc2ccc(S(=O)(=O)N3CCCCC3)cc2)cc1	none
O=C(CN1C(=O)S/C(=C\c2ccc(Cl)cc2)C1=O)NNC(=O)c1ccccc1O	none
CC(C)Oc1cccc(C(=O)NC(=S)NCc2cccnc2)c1	TRHR PAM 40
O=C(NCCN1CCCCC1)c1cc(OCC(F)(F)F)ccc1OCC(F)(F)F	none
Cc1onc(-c2ccccc2Cl)c1C(=O)O/N=C(\N)c1ccccc1	GLP1R inv ag 10µM, GLP1R cytotox inconclusive
Cc1ccc(NC(=O)CSc2nc3ccccc3c(=O)n2CC2CCCO2)cc1 (stereo not given)	none
Cn1nnnc1SCC(=O)Nc1ccc(Br)cc1Br	none (no result: TRHR PAM, TRHR ag)
O=C(NC(=S)N1CCCC(C(F)(F)F)C1)c1ccc(F)cc1 (stereo not given)	GLP1R cytotox inconclusive
COc1ccc2c(c1)cc1c(=O)n(CC(=O)NC(C)C)nc(C)n12	none (no result: GLP1R ag)
CC1(C)C([N+](=O)[O-])C(c2ccc(Cl)cc2)NC(c2ccc(Cl)cc2)C1[N+](=O)[O-] (stereo not given)	GLP1R inv ag 10µM
CCOc1ccc(-c2nc(CSCC(=O)NC3CCN(Cc4ccccc4)CC3)c(C)o2)cc1	GLP1R inv ag 8.9µM (no result: TRHR PAM, TRHR ag)
NS(=O)(=O)c1ccc(Sc2ccc3c(c2)CCC3)nc1	none
O=C(c1ccncc1)N1N=C(c2ccc(Br)cc2)CC1c1ccccc1O (stereo not given)	GLP1R inv ag inconclusive
CC(=O)Nc1sc(C)c(C)c1C(=O)OCC(=O)N(CC(C)C)C1CCS(=O)(=O)C1 (stereo not given)	none
COC(=O)CN(C)C(=O)c1ccccc1OC1CCN(S(C)(=O)=O)CC1	TRHR PAM 35
COc1ccc(CCC(=O)NCCOc2ccc(C)cc2)cc1	GLP1R inv ag 1.8µM
CCN(CC)C1=NS(=O)(=O)c2cc([N+](=O)[O-])ccc21	TRHR PAM 34.3
Fc1ccc(Cc2cn3cc(-c4ccccc4)nc3s2)cc1	GLP1R inv ag 5.6µM
CC(=O)Nc1ccc(SC[C@H](C)CN2CC[C@H](C(C)(C)C)CCC2=O)cc1	GLP1R inv ag 10µM
Cc1cc2nc(C)n(CCCN)c2cc1C	none
CCCC(c1nnnn1Cc1ccco1)N1CCN(c2cc(Cl)ccc2C)CC1 (stereo not given)	GLP1R inv ag 5µM
c1ccc(COc2cccc(-c3cc4nc(NCc5cccs5)ccn4n3)c2)cc1	GLP1R inv ag 4.47µM (no result: TRHR PAM, TRHR ag)
Cc1cccc(OCCSc2nc3ccc(NC(=O)c4cccs4)cc3s2)c1	GLP1R inv ag inconclusive (no result: GLP1R ag)
Cc1cccc(C)c1NC(=O)c1ccc(-c2ccc(Cl)cc2Cl)o1	GLP1R inv ag 1.6µM
CN(C)CCCNc1cc(-c2ccccc2)nc2cc(-c3cccc(F)c3)nn12	GLP1R inv ag 3.55µM, GLP1R cytotox inconclusive
Cc1cn(C)c(CC(=O)Nc2cccc(C#N)c2)c1C(=O)O	TRHR PAM 32 (no result: GLP1R ag)
COc1ccc2oc(C(=O)OCC(=O)N3CCCC(C)C3)c(C)c2c1 (stereo not given)	GLP1R inv ag inconclusive
